Test results published in PubChem BioAssay (NCATS).
“And” between values parts separate entries of the source, which are not always exact repeats. Equal values may be shown once. Inconclusive results are not listed. The source made the active and inactive calls. Unless noted, calls come from the whole dose curve; as a rule, active = well fitted curve in the direction sought with a large enough effect; inconclusive = small, poorly fitted or top-dose-only effect, or another doubt; inactive = no such curve, though single readings can be large; an effect the other way counts as inactive or inconclusive.

Experiments:
[1] = target: T1, Tyrosine-protein phosphatase non-receptor type substrate 1 (Homo sapiens) + Leukocyte surface antigen CD47 (Homo sapiens) (UniProt P78324+Q08722); test: CD47-SIRPalpha protein protein interaction - LANCE assay qHTS validation (AID 1347057; active = well fitted curve in the direction sought with a large enough effect in the signal ratio, with a control signal flat, not every such curve was filed as active; the % refers to the signal ratio; note: series mostly up to about 38 µM)
Summary of the method: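 First, His-tagged CD47 and Eu-labelled anti-His antibody met the compound for 30 min; next, site-specifically biotinylated SIRPalpha was added for 30 min; finally streptavidin-APC was added before reading the TR-FRET ratio.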

[2] = target: T1, Tyrosine-protein phosphatase non-receptor type substrate 1 (Homo sapiens) + Leukocyte surface antigen CD47 (Homo sapiens); test: CD47-SIRPalpha protein protein interaction - HTRF assay qHTS validation (AID 1347058; active = well fitted curve in the direction sought with a large enough effect in the signal ratio, not every such curve was filed as active; the % refers to the signal ratio; note: series mostly up to about 38 µM)
Summary of the method: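 TR-FRET read (Ch1/Ch2 ratio) of soluble extracellular CD47 and Avi-biotinylated SIRPalpha domains in PBS pH 7.4 with 0.05% IGEPAL; 7-point compound titration. Sequential 30 min room-temperature steps; non-biotinylated SIRPalpha as control inhibitor.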

[3] = target: T1, Tyrosine-protein phosphatase non-receptor type substrate 1 (Homo sapiens) + Leukocyte surface antigen CD47 (Homo sapiens); test: CD47-SIRPalpha protein protein interaction - Alpha assay qHTS validation (AID 1347059);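 note: bead proximity luminescence from CD47 binding SIRPalpha after compound preincubation with SIRPalpha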
Summary of the method: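 Soluble extracellular domains: Avi-tag biotinylated SIRPalpha (25 nM) preincubated 30 min RT with compound, then 6His-CD47 (12.5 nM) 30 min; Ni-NTA acceptor and streptavidin donor beads (10 ug/mL) 30 min, AlphaScreen read. PBS pH 7.4, 0.05% IGEPAL.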

[4] = target: Parathyroid hormone/parathyroid hormone-related peptide receptor (Homo sapiens) (UniProt Q03431); test: qHTS for PTHR1 Agonists: Optimization Screen against the NCGC LOPAC library (AID 1347079);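 note: GloSensor cAMP luminescence in HEK-293 GP2 cells expressing human PTHR1 with IBMX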
Summary of the method: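 Agonist readout: GloSensor cAMP luminescence, read after 15 min at room temperature. HEK-293-derived GP2 line carries PTHR1; compounds tested as a titration for 1 hr at 37C in presence of IBMX. M-PTH (1-15) served as control.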

[5] = qHTS for Inhibitors of the Functional Ribonucleoprotein Complex (vRNP) of Lassa (LASV) Arenavirus: Viability assay - alamar blue signal for LASV Primary Screen (AID 1347083; calls by dose curve; tested in HEK293 reporter line; note: nearly all actives have a fitted effect of over 80% in size; note: potency is the fitted concentration of half-maximal effect)
[6] = qHTS for Inhibitors of the Functional Ribonucleoprotein Complex (vRNP) of Lymphocytic Choriomeningitis Arenaviruses (LCMV): Viability assay - alamar blue signal for LCMV Primary Screen (AID 1347085; calls by dose curve; tested in HEK293 reporter line; note: nearly all actives have a fitted effect of over 80% in size; note: potency is the fitted concentration of half-maximal effect)
[7] = qHTS of pediatric cancer cell lines to identify multiple opportunities for drug repurposing: Primary screen for DAOY cells (AID 1347090); note: nearly all actives have a fitted effect of over 55% in size; note: potency is the fitted concentration of half-maximal effect
Summary of the method: (§1)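 Eight- or eleven-point concentration series, 48 h treatment at 37 degrees C in growth media; readout CellTiter-Glo luminescence. Potency and efficacy were taken from the concentration-response curves.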

[8] = qHTS of pediatric cancer cell lines to identify multiple opportunities for drug repurposing: Primary screen for SJ-GBM2 cells (AID 1347091); note: potency is the fitted concentration of half-maximal effect
Summary of the method: as §1

[9] = qHTS of pediatric cancer cell lines to identify multiple opportunities for drug repurposing: Primary screen for A673 cells (AID 1347092); note: nearly all actives have a fitted effect of over 45% in size; note: potency is the fitted concentration of half-maximal effect
Summary of the method: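 Cell viability of A673 measured by CellTiter-Glo ATP luminescence after 48 hours compound exposure. Dilution series spanned 0.78 nM to 46 µM (MIPE, 11-point) or 0.59 nM to 46 µM (NPC, 8-point); bortezomib 2.3 uM positive control.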

[10] = qHTS of pediatric cancer cell lines to identify multiple opportunities for drug repurposing: Primary screen for SK-N-MC cells (AID 1347093); note: potency is the fitted concentration of half-maximal effect
Summary of the method: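 Metabolically active cells were quantified by ATP-dependent luminescence (CellTiter-Glo, 15 min at room temperature) following 48 h treatment. Cells had been plated at 500-1,000 per well and settled for 5 h beforehand.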

[11] = qHTS of pediatric cancer cell lines to identify multiple opportunities for drug repurposing: Primary screen for NB-EBc1 cells (AID 1347095); note: potency is the fitted concentration of half-maximal effect
Summary of the method: (§2)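 Cells plated at 500-1,000/well in growth medium, compounds added after 5 h. MIPE tested at 11 points (from 0.78 nM), NPC at 8 points (from 0.59 nM). CellTiter-Glo luminescence after 48 h; concentration-response curves from primary screen.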

[12] = qHTS of pediatric cancer cell lines to identify multiple opportunities for drug repurposing: Primary screen for Saos-2 cells (AID 1347097); note: nearly all actives have a fitted effect of over 40% in size; note: potency is the fitted concentration of half-maximal effect
Summary of the method: as §2

[13] = qHTS of pediatric cancer cell lines to identify multiple opportunities for drug repurposing: Primary screen for SK-N-SH cells (AID 1347098); note: nearly all actives have a fitted effect of over 65% in size; note: potency is the fitted concentration of half-maximal effect
Summary of the method: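 Cells (500-1,000/well) rested 5 h, then received compounds for 48 h; metabolically active cells were measured by CellTiter-Glo luminescence. Final concentrations spanned up to 46 µM (MIPE, 11-point) or 0.59 nM-46 µM (NPC, 8-point) in primary screens, 11-point in follow-ups.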

[14] = qHTS of pediatric cancer cell lines to identify multiple opportunities for drug repurposing: Primary screen for NB1643 cells (AID 1347099); note: nearly all actives have a fitted effect of over 50% in size; note: potency is the fitted concentration of half-maximal effect
Summary of the method: as §2

[15] = qHTS of pediatric cancer cell lines to identify multiple opportunities for drug repurposing: Primary screen for LAN-5 cells (AID 1347100); note: potency is the fitted concentration of half-maximal effect
Summary of the method: (§3)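 Cells (500-1,000/well) in growth media were settled 5 h at 37 degrees C, then given compounds for 48 h. Viability was read as CellTiter-Glo luminescence. Primary runs used MIPE at 11 points (0.78 nM-46 µM) and NPC at 8 points (0.59 nM-46 µM); follow-ups used 11 points.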

[16] = qHTS for Inhibitors of the Functional Ribonucleoprotein Complex (vRNP) of Lassa (LASV) Arenavirus: LASV Primary Screen - GLuc reporter signal (AID 1347082; calls by dose curve; tested in HEK293 reporter line; note: series mostly up to about 57 µM; nearly all actives have a fitted effect of over 60% in size)
[17] = target: Nucleoprotein (Lymphocytic choriomeningitis virus (strain Armstrong)) (UniProt P09992); test: qHTS for Inhibitors of the Functional Ribonucleoprotein Complex (vRNP) of Lymphocytic Choriomeningitis Arenaviruses (LCMV): LCMV Primary Screen - GLuc reporter signal (AID 1347086; calls by dose curve; note: nearly all actives have a fitted effect of over 70% in size; note: potency is the fitted concentration of half-maximal effect)
[18] = qHTS of pediatric cancer cell lines to identify multiple opportunities for drug repurposing: Primary screen for TC32 cells (AID 1347089); note: nearly all actives have a fitted effect of over 60% in size
Summary of the method: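 Luminescent ATP read-out (CellTiter-Glo) of metabolically active TC32 cells after 48 h exposure. Concentration-response curves came from 11-point (MIPE, 0.78 nM–46 µM) or 8-point (NPC, 0.59 nM–46 µM) primary titrations; follow-up used 11 points.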

[19] = qHTS of pediatric cancer cell lines to identify multiple opportunities for drug repurposing: Primary screen for BT-37 cells (AID 1347094); note: series mostly up to about 57 µM
Summary of the method: as §2

[20] = qHTS of pediatric cancer cell lines to identify multiple opportunities for drug repurposing: Primary screen for U-2 OS cells (AID 1347096); note: nearly all actives have a fitted effect of over 50% in size
Summary of the method: as §3

Measured: Potency

Sequence of Nucleoprotein (Lymphocytic choriomeningitis virus (strain Armstrong)) (P09992 whole entry, looked up): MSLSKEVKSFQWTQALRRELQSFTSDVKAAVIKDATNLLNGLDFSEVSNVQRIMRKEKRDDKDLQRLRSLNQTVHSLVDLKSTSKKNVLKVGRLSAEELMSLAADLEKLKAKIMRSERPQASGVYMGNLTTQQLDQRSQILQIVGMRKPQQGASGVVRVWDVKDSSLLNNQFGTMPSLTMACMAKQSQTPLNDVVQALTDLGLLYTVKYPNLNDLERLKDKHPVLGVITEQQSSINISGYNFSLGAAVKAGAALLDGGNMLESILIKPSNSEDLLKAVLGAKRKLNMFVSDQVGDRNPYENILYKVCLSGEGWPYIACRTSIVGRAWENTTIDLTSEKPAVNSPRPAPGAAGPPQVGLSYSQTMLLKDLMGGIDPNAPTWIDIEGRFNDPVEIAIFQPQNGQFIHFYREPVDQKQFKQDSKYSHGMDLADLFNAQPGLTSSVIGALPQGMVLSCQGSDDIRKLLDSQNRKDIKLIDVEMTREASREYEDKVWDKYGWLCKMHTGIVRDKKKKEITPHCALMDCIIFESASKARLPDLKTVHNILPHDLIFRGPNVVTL
T1 sequence (P78324 whole entry, looked up): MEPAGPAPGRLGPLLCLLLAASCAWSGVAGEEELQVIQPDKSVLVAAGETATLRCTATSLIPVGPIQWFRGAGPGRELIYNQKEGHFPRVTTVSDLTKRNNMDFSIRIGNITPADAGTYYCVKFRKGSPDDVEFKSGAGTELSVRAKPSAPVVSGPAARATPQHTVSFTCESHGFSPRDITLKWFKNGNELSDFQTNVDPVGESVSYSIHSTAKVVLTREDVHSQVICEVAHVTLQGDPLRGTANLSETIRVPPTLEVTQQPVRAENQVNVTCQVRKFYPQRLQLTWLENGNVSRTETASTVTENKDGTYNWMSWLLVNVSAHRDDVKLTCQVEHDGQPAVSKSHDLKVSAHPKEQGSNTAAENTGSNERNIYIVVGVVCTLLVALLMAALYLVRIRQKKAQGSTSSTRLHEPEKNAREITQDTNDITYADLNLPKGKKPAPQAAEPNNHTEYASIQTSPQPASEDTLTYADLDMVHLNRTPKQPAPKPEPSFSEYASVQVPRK
T1 sequence (Q08722 whole entry, looked up): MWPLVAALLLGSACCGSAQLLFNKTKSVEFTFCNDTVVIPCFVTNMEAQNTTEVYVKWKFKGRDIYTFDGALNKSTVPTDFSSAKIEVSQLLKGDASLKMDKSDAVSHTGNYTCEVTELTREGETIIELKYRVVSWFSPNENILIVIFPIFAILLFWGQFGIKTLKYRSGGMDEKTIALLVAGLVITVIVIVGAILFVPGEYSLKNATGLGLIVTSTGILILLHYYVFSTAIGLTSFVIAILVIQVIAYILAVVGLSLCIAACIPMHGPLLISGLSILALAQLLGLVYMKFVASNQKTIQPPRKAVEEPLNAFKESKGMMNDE
Sequence of Parathyroid hormone/parathyroid hormone-related peptide receptor (Homo sapiens) (Q03431 whole entry, looked up): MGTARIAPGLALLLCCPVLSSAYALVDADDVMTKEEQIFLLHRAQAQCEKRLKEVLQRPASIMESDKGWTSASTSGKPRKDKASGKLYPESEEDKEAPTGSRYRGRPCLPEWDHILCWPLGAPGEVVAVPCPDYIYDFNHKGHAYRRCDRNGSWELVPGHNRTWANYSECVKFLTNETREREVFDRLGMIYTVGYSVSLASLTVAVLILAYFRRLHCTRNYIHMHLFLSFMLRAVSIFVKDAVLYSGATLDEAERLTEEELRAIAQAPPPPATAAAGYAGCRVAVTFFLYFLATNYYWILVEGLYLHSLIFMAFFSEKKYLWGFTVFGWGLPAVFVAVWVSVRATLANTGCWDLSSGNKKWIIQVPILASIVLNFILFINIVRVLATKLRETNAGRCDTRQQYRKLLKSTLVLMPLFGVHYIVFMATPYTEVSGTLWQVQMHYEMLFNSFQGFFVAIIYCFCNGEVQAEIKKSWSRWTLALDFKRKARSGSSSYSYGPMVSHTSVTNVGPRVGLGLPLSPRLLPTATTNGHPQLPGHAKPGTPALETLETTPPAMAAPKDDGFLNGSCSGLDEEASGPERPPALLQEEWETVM

C[C@@H]1O[C@@H](O[C@H]2C[C@@H](O)[C@]3(CO)[C@H]4[C@H](O)C[C@]5(C)[C@@H](C6=CC(=O)OC6)CC[C@]5(O)[C@@H]4CC[C@]3(O)C2)[C@H](O)[C@H](O)[C@H]1O
inactive: [1] | [2] | [3] | [4]
active: [5] 109 nM and 44.7 nM | [6] 122 nM and 89.1 nM | [7] 29.6 nM and 53.1 nM | [8] 18.7 nM and 75 nM | [9] 46.9 nM and 66.8 nM | [10] 16.6 nM and 23.7 nM | [11] 74.3 nM and 266 nM | [12] 59 nM and 75 nM | [13] 152 nM and 344 nM | [14] 187 nM and 299 nM | [15] 46.9 nM and 211 nM

COc1ccccc1N1CCNCC1
inactive: [1] | [2] | [3] | [4] | [16] | [5] | [6] | [17] | [18] | [7] | [8] | [9] | [19] | [20] | [12] | [13] | [15]

CC(CCc1ccccc1)NC(C)C(O)c1ccc(O)cc1 (configuration not stated)
inactive: [1] | [2] | [3] | [4] | [16] | [5] | [6] | [17] | [7] | [8] | [9] | [11] | [20] | [12] | [13] | [14] | [15]

CN(C)CCCN1c2ccccc2Sc2ccc(Cl)cc21
inactive: [16]

O=c1[nH]cc(F)c(=O)[nH]1
inactive: [16] | [5]

CC(CN1c2ccccc2Sc2ccccc21)N(C)C (configuration not stated)
inactive: [16] | [5] | [6] | [17]

O=C1OCCN1/N=C/c1ccc([N+](=O)[O-])o1
inactive: [16] | [5] | [6]

Cc1ccc(C)c(OCCCC(C)(C)C(=O)O)c1
inactive: [16] | [5] | [6] | [17]

COc1cc([C@@H]2c3cc4c(cc3[C@H](O)[C@H]3COC(=O)[C@H]23)OCO4)cc(OC)c1OC
inactive: [16]

CSc1ccc2c(c1)N(CCC1CCCCN1C)c1ccccc1S2 (configuration not stated)
inactive: [16]

C1N2CN3CN1CN(C2)C3
inactive: [16] | [5] | [6] | [17]

CCCCc1oc2ccc(NS(C)(=O)=O)cc2c1C(=O)c1ccc(OCCCN(CCCC)CCCC)cc1
inactive: [16] | [5] | [6]

COc1cc2c(c(OC)c1OC)-c1ccc(OC)c(=O)cc1[C@@H](NC(C)=O)CC2
inactive: [16] | [5] | [6]

Oc1ccc(C2CNCCc3c2cc(O)c(O)c3Cl)cc1 (configuration not stated)
inactive: [16] | [5] | [6] | [17]

Cc1ccc(C(=O)c2cc(O)c(O)c([N+](=O)[O-])c2)cc1
inactive: [16] | [5] | [6] | [17]

COC(=O)Nc1nc2ccc(C(=O)c3ccccc3)cc2[nH]1
inactive: [16]
active: [5] 3.43 µM | [6] 6.85 µM | [17] 5.44 µM

CCC(C)(C)C(=O)O[C@H]1C[C@@H](C)C=C2C=C[C@H](C)[C@H](CC[C@@H]3C[C@@H](O)CC(=O)O3)[C@H]21
inactive: [16]

COCCCOc1cc(C[C@@H](C[C@H](N)[C@@H](O)C[C@H](C(=O)NCC(C)(C)C(N)=O)C(C)C)C(C)C)ccc1OC
inactive: [16] | [5] | [6] | [17]
